Source: PubChem BioAssay
Shown are actives, neighbours in structure and some others; about 2.4% of the full set was active somewhere.
D2 ag-1 = D2 dopamine receptor (human) agonism. AID 485358. HEK293 T-REx D2 cells, calcium flux agonist mode. activation, % at 2 µM. 340,000 compounds, 0.53% hits;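 active = activation over 3 SD above normal in the single-dose calcium agonist read, cut at about 30% in these data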; also: 0% is about no effect
Target sequence (P14416 whole entry, looked up): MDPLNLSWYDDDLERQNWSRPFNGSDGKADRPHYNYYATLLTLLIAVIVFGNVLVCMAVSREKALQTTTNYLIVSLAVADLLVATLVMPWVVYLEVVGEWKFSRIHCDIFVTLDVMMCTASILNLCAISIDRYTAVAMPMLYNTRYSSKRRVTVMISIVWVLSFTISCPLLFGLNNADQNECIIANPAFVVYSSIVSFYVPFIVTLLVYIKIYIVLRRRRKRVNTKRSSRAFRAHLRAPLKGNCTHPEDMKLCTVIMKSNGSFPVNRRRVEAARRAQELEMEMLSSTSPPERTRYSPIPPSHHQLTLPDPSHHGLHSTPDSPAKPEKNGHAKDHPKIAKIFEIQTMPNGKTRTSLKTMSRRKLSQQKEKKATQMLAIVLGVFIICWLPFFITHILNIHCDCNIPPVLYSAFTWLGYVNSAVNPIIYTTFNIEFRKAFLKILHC
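Agonism scored from kinetic calcium signal (1 read/sec, 180 s) following compound pin transfer, after a 10 s baseline. Cells: HEK293 Trex line expressing inducible D2 receptor coupled to calcium, dye-loaded after overnight culture at 30 C.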
D2 PAM-1 = positive allosteric modulators of human D2 dopamine receptor | HEK293 T-REx D2, calcium flux, EC20 dopamine potentiation | potentiation, % at 10 µM | 340,000 compounds, 0.34% hits;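 active = potentiation over 3 SD above the plate norm, cut at about 30% in these data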; also: 0% is about no effect
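Cells plated with tetracycline inducer and held overnight at 30 C; calcium dye loaded 30–90 min at room temperature; baseline taken, compound added and read 180 s; EC20 dopamine then added and read 180 s.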
D2 antag = antagonizes the human D2 dopamine receptor; P14416; HEK293 TREx D2 cells, calcium flux, dopamine EC80; inhibition, % at 10 µM; 340,000 compounds, 2% hits; AID 485344; in the data active = inhibition above about 30%; inactive = below that, where a call was filed; also: 0% is about no effect
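Measurement of antagonist activity uses fluorescent calcium dye in inducible HEK293 T-REx D2 cells: 10 s baseline, compound addition with 180 s read, EC80 dopamine addition with a further 180 s read.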
D2 ag-2 = human D2 receptor agonism in beta-arrestin assay. DiscoveRx PathHunter D2 beta-arrestin, luminescence, 90 min; 100% = 57 uM dopamine signal. 360,000 compounds, 0.084% hits. activation, % (no concentration beside the values); in the data active = activation above about 40%; inconclusive = between about 15% and that limit
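Agonist mode: compounds alone added to overnight-plated D2 PathHunter cells for 90 min at 37 C, with 57 uM final dopamine (EC100) defining full response. Beta-arrestin recruitment detected by chemiluminescent reagent, read after 1 h at ambient temperature.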
D2 PAM-2 = human D2 receptor positive allosteric modulation. AID 624464. P14416. 360,000 compounds, 0.23% hits. potentiation, % (no concentration beside the values). DiscoveRx D2 beta-arrestin cells, luminescence, 90 min; 100% = 57 uM dopamine signal; in the data active = potentiation above about 50%; inconclusive = mostly about 30% to 49%
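PathHunter D2 cells, attached overnight at 37 deg C, received compound in DMSO plus dopamine at EC20 (50 nM final) for 90 min at 37 deg C. Beta-arrestin recruitment was read as luminescence after 1 h with detection reagent at ambient temperature.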
Starred values were filed as active, the others as inactive; u = inconclusive; x = not tested or not shown.

SMILES | D2 ag-1 | D2 PAM-1 | D2 antag | D2 ag-2 | D2 PAM-2
Cc1ccc(N(C)C(=O)CN(C)S(=O)(=O)c2ccc3c(c2)n(C)c(=O)c(=O)n3C)cc1 | 1 | -7 | -9 | 3 | 4
CN(C)/C=N/c1cc(=O)[nH]c(=O)n1Cc1ccccc1 | 0 | 6 | 40* | -2 | -24
COc1ccc(NC(=S)N2CCN(C(=O)c3ccco3)CC2)cc1 | 3 | -9 | 32* | -3 | -5
Cn1c(CN2CCCCC2)nc2cc(NC(=O)c3ccccc3)ccc21 | 34* | -21 | 36* | u | -3
Cc1ccc(OCc2nnc(SCC(=O)N3c4ccccc4Sc4ccc(Cl)cc43)o2)cc1 | 2 | -7 | -7 | 15 | 50*
Cc1n[nH]c(=O)c2c1nnn2Cc1ccccc1Cl | 0 | -7 | 58* | -1 | -8
O=C(CSc1ccc(-c2cccs2)nn1)Nc1cccc(F)c1 | 0 | 0 | x | x | x
COc1ccc(S(=O)(=O)N2CCCCC2)cc1NC(=O)Cc1ccsc1 | -1 | -3 | 30* | 7 | -9
C=CCC(C#N)(c1ccc(OC)c(OC)c1)c1cnccn1 (configuration not stated) | 0 | 5 | 6 | -4 | -9
COc1ccc(-n2nc([N+](=O)[O-])c(=NCCc3ccc(C)cc3)n2O)cc1 | -1 | 1 | 6 | u | 71*
CC1CC(C)(C)Nc2ccc(OC(=O)c3ccco3)cc21 (configuration not stated) | 1 | 10 | 0 | u | 112*
COCCNC(=O)c1c[nH]c2ccc(S(=O)(=O)N3CCc4ccccc43)cc2c1=O | -1 | 8 | -4 | -1 | 17
CSCCC(NC(=O)c1ccc(Cl)cc1)C(=O)OCC(C)=O (configuration not stated) | 1 | -4 | 32* | -6 | -6
CC(=O)N(Cc1ccccc1)c1c(N)nc(N)[nH]c1=O | x | x | x | -1 | -4
CC(C)CN(CCCNC(=O)CC1Oc2ccccc2NC1=O)CC(C)C (configuration not stated) | 0 | -6 | 22 | 3 | 4
NC(=O)c1ccc(C(F)(F)F)n(Cc2cccc(Cl)c2)c1=O | 1 | 4 | 32* | 1 | -1
CN(C)C(=O)c1ccc2c(c1[N+](=O)[O-])C(=O)c1ccccc1C2=O | x | x | x | u | 68*
O=C(Nc1ccc(S(=O)(=O)N2CCCC2)cc1)c1ccc(CN2CCc3ccccc3C2)cc1 | 3 | -16 | 64* | 1 | -36
O=C(O)CC1(CC(=O)N2CCC(C(=O)O)CC2)CCCC1 | 1 | 7 | 12 | -3 | -2
S=C(Nc1ccccc1Cl)N1CCC(c2ccccc2)C1 (configuration not stated) | -1 | -6 | 2 | -4 | 2
O=C(COc1ccc([N+](=O)[O-])cc1)Nc1cccc2cccnc12 | -1 | -6 | x | x | x
O=S(=O)(c1ccccc1)N1N=C(c2cccs2)CC1c1ccc(Br)cc1 (configuration not stated) | 0 | 35* | 13 | -1 | -14
COc1ccc(S(=O)(=O)Nc2ccc(Oc3ncccn3)c(Cl)c2)cc1 | 1 | -9 | -6 | -2 | 4
CCOc1ccc2nc(SCC(=O)NCc3ccc(S(N)(=O)=O)cc3)[nH]c2c1 | 0 | 2 | -2 | 3 | 0
COc1cc(/C=N/NC(=O)C(C)Nc2n[nH]c(=O)[nH]c2=O)ccc1O (configuration not stated) | x | x | x | -4 | -4
SMILES | D2 ag-1 | D2 PAM-1 | D2 antag | D2 ag-2 | D2 PAM-2
C/C=C(\C)CN1CCN(c2cc(C)ccc2C)CC1 | 0 | 11 | -3 | 3 | -20
O=CC(O)C1OC(=O)C(O)C1O (configuration not stated) | x | x | x | -3 | -17
COc1ccc(-c2ccc(-c3noc(-c4ccccc4)n3)c(OC)n2)cc1 | 1 | -7 | 31* | -2 | -12
CN(C)CC/C=C1\c2ccccc2Sc2ccc(Cl)cc21 | 2 | -29 | 85* | -3 | -25
CN(C)S(=O)(=O)N1CCc2ccc(NC(=O)C3CCCO3)cc2C1 (configuration not stated) | 1 | 0 | 31* | -1 | -5
COC(=O)c1cc(C(=O)c2ccc(Cl)cc2Cl)cn1C | 1 | 38* | 1 | -1 | 10
O=C(CN1C(=O)NC2(CCCC2)C1=O)OCc1cccc(Br)c1 | 0 | 2 | -19 | 6 | 2
NC(CC(=O)NC(c1ccccc1)(c1ccccc1)c1ccccc1)C(=O)O (configuration not stated) | 1 | 37* | -3 | -5 | -5
O=C(COc1ccccc1Cl)Nc1cnn(Cc2ccccc2)c1 | -1 | -3 | -14 | 1 | -13
CCOC(=O)c1c(C)oc2c1cc(O)c1ccccc12 | 0 | 3 | 0 | 9 | 58*
CCCC(=O)Nc1cc(C)c2c(=O)oc3ccccc3c2n1 | 0 | 15 | -19 | -6 | 1
C[C@@H]1NC(=O)[C@H](CCCN=C(N)N)NC(=O)c2cc([N+](=O)[O-])cc(I)c2OCC[C@@H](C(N)=O)NC1=O | -1 | 0 | 32* | x | x
OC(CN1CCN(Cc2ccc3c(c2)OCO3)CC1)c1c[nH]c2ccccc12 (configuration not stated) | 0 | -31 | -1 | -1 | -15
Cc1ccc(NC(=O)CCNS(=O)(=O)c2cccc3nonc23)cc1 | 0 | 26 | 31* | -3 | -5
O=C(c1cc(Cl)nc2ccccc12)N1CCN(S(=O)(=O)c2cccc(C(F)(F)F)c2)CC1 | 0 | -2 | -12 | 0 | 3
Cc1ccc(OCCC(=O)OCC(=O)N2CCN(S(=O)(=O)c3ccc(C)cc3)CC2)cc1 | 1 | -3 | -3 | -3 | 14
CCC1(C)N=C(N)Nc2nc3cc(C)c(C)cc3n21 (configuration not stated) | -1 | -10 | 35* | 0 | -26
COCCCNCCCCOc1ccc(Br)cc1Cl | 1 | -27 | 65* | -4 | -36
CCN1CCc2c(sc(N)c2C#N)C1 | 0 | x | 4 | 43* | u
COc1ccccc1N1CCN(c2ccc(=O)n(CC(=O)Nc3cc(F)ccc3C)n2)CC1 | -1 | -2 | x | x | x
CC(C)(C)c1cc(C(=O)NNC(=O)Nc2cccc(Cl)c2)n(Cc2ccccc2)n1 | 1 | -14 | 50* | -5 | -21
CC(=O)c1c(C)[nH]c(C(=O)Nc2nc(-c3ccc(Cl)cc3)cs2)c1C | -3 | 11 | -9 | 2 | 0
CC(=O)c1ccc(NC(=O)N[C@@H](CC(C)C)C(=O)O)cc1 | 0 | -8 | -11 | -5 | -22
CC1(c2ccc(OC(F)F)cc2)NC(=O)N(CC(=O)Nc2ccc(F)cc2)C1=O (configuration not stated) | 19 | 7 | -4 | -1 | 0
